ChEMBL document CHEMBL3433997, “St. Jude Leishmania screening dataset” (2016)

Tests used:
Format in all cases: functional
[1] = target: Solute carrier family 2, facilitated glucose transporter member 1 (Homo sapiens) (UniProt P11166); assay: ST_JUDE_LEISH: Cytotoxicity at 2uM final concentration against transgenic Leishmania Mexicana promastigotes LmGLUT1 that are glucose transport deficient and complemented with the human glucose transporter GLUT1. Activity is measured by DNA content using SYBR green in vitro
Chain of Solute carrier family 2, facilitated glucose transporter member 1 (Homo sapiens) (P11166 whole entry): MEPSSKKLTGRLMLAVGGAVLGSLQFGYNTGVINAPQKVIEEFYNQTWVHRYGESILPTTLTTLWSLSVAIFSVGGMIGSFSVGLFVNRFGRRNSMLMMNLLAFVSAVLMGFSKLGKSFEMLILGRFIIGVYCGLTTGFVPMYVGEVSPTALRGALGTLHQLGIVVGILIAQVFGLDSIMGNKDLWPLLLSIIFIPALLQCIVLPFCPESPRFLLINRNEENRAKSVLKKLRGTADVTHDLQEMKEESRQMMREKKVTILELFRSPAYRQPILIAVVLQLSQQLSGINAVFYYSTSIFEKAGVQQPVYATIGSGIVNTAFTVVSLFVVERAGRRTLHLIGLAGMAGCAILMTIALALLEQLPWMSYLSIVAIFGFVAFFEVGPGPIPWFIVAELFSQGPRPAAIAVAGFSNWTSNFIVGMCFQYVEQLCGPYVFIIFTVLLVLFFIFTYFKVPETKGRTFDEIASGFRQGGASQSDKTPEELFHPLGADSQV

[2] = target: Hexose transporter 1 (Plasmodium falciparum) (UniProt O97467); assay: ST_JUDE_LEISH: Cytotoxicity at 2uM final concentration against transgenic Leishmania Mexicana promastigotes LmPfHT that are glucose transport deficient and complemented with the Plasmodium falciparum hexose transporter. Activity is measured by DNA content using SYBR green in vitro
[3] = target: Glucose transporter (Leishmania mexicana) (UniProt O61059); assay: ST_JUDE_LEISH: Cytotoxicity at 2uM final concentration against transgenic Leishmania Mexicana promastigotes LmGT2 that are glucose transport deficient and complemented with the L. Mexicana glucose transporter 2. Activity is measured by DNA content using SYBR green in vitro

Row | Compound | inhibition [1] [%] | inhibition [2] [%] | inhibition [3] [%]
1 | CON=C1CCC(Cn2ccnc2)(c2ccc(Cl)cc2Cl)CC1 (stereo not drawn) | 7.4 | 2.3 | 4.22
2 | O=C(Nc1ccc(Cn2ncc(N3CCCNCC3)c(Cl)c2=O)cc1)Nc1cc(F)cc(C(F)(F)F)c1 | 2.7 | 3.7 | 0.99
3 | Cc1cccc2nc(-c3cccc(-c4cccc(NC(=O)c5cccnc5Cl)c4)c3)[nH]c12 | 1.25 | 2.51 | 3.23
4 | COc1ccc(CCNC(=O)c2cnc3c(c2)nc(-c2c[nH]c(-c4ccccc4)n2)n3CCc2c[nH]cn2)cc1 | 1 | -1.24 | 2.62
5 | O=C(NC1CCN(Cc2ccccc2)CC1)c1ccc(-c2nc3cc(F)c(F)cc3[nH]2)s1 | 3.16 | 3.84 | 5.72
6 | Cc1cc(C)c(NC(=O)N2CCCN(CCCCCNC(=O)/C=C/c3ccc(Cl)c(Cl)c3)CC2)c(C)c1 | 3.44 | 2.95 | 2.56
7 | COc1cc(F)c2nccc([C@@H](O)CN3CCC(NCc4ccc5c(n4)NC(=O)CS5)CC3)c2c1 | -0.92 | -1.04 | -1.38
8 | Nc1ccc2[nH]cc(C3CCN(CC4CCC(NC(=O)/C=C/c5ccc(Cl)c(Cl)c5)CC4)CC3)c2n1 (stereo not drawn) | -2.2 | -0.28 | -4.12
9 | Cc1noc(-c2ccccc2)c1NC(=O)N1CCN(CCCCCCNC(=O)/C=C/c2ccc(Cl)c(Cl)c2)CC1 | -2.35 | 0.35 | -1.3
10 | COc1cccc(CNC[C@@H](O)[C@H](Cc2ccccc2)NC(=O)c2cc(C(C)C)cc(N3CCCC3=O)c2)c1 | -1.08 | 0.91 | -1.21
11 | FC(F)(F)c1ccc2[nH]c(-c3ccc(-c4ccc(CNCC5CCCO5)cc4)s3)nc2c1 (stereo not drawn) | -1.55 | 0.38 | -1.62
12 | O=C(/C=C/c1ccc(Cl)c(Cl)c1)NCCCCCCN1CCN(C(=O)Nc2ccc(C(F)(F)F)cc2)CC1 | 2.86 | 3.11 | 3.19
13 | O=S(=O)(NCCN1CCCC1)c1ccc(-c2ccc(CNCc3ccccc3)cc2)s1 | 4.55 | 3.35 | 2.5
14 | Cc1[nH]c2ccc(C#N)cc2c(=O)c1Br | 2.13 | 1.62 | 1.31
15 | Cc1occc1C(=O)Nc1nc(-c2ccccn2)nc2ccsc12 | 78.6 | 73.2 | 70
16 | NC(=O)C1CCN(Cc2cccc(-c3cccc(-c4nc5cc(C(F)(F)F)ccc5[nH]4)c3)c2)CC1 | 13.1 | 11.4 | 10.3

Row | Compound | inhibition [1] [%] | inhibition [2] [%] | inhibition [3] [%]
17 | O=C(Cc1cccnc1)Nc1cccc(-c2cccc(-c3nc4cc(C(F)(F)F)ccc4[nH]3)c2)c1 | 2.67 | 1.57 | 1.35
18 | O=C(Nc1ccc(Cl)c(C(F)(F)F)c1)N[C@H]1CCN(CCCCCNC(=O)C2CC2c2ccc(Cl)c(Cl)c2)C1 (stereo partly drawn) | -1.57 | 1.02 | -0.67
19 | O=C(/C=C/c1ccc(-c2nc3ccc(Cl)cc3[nH]2)cc1)NC1CCN(Cc2ccccc2)CC1 | 1.24 | 1.66 | 3.7
20 | COCC(C)n1c(C)cc(C(=O)CSc2nnc(Nc3ccccc3)s2)c1C (stereo not drawn) | 1.18 | 1.49 | -0.94
21 | Cc1cc2ncn(-c3nccc(NCc4cccnc4)n3)c2cc1C | 4.32 | 4.68 | 2.17
22 | COc1cc2ncnc(Nc3ccc(OC(F)(F)c4ccccc4)cc3)c2cc1OC | 9.55 | 10.8 | 7.93
23 | O=S(=O)(c1cccc2cccnc12)N1CCN(C2CCCCC2)CC1 | 8.16 | 8.51 | 7.83
24 | COc1ccc2[nH]c(-c3ccccc3)cc(=NN=Cc3ccncc3)c2c1 | 3.48 | 3.17 | 5.54
25 | O=C(OCc1ccccn1)c1nc2ccccc2[nH]1 | 0.81 | 2.57 | 0.92
26 | O=C(Nc1cccc(-c2cccc(-c3nc4cc(C(F)(F)F)ccc4[nH]3)c2)c1)Nc1ccc(F)c(F)c1F | -0.38 | -0.91 | 0.55
27 | Cc1nn(CC(C)C)c2sc(C(=O)Nc3nc(-c4ccccn4)cs3)cc12 | 3.49 | 3.41 | 2.33
28 | O=C(Nc1cccc([N+](=O)[O-])c1)Nc1cccc(C(F)(F)F)c1 | 1.48 | 1.8 | 2.9
29 | OCC1CCN(Cc2ccc(-c3cccc(-c4nc5ccccc5[nH]4)c3)cc2)CC1 | 1.15 | 1.08 | 3.83
30 | CCN(CC)CCN(Cc1ccc(-c2ccc(C(F)(F)F)cc2)cc1)C(=O)c1ccc(-c2ccc(NC(=O)OC)cc2C)cc1 | 29.9 | 17.9 | 10.1
31 | C=C[C@]1(C)C[C@@H](OC(=O)NC(=O)C2CCN(C(=O)CSc3ccccc3)CC2)[C@]2(C)[C@H](C)CC[C@]3(CCC(=O)[C@H]32)[C@@H](C)[C@@H]1O | 10.2 | 11.6 | 5.56
